# Reference: PubChem BioAssay (NCI)
# About 79,000 compounds went through this panel and 15% of them were active in at least one assay; those are over-represented in the sample as a whole. Unmarked numbers belong to inactive results. Active and inactive are the calls of the source. No stated cut-off is given here; in the data, active means growth inhibition above about 70%; inactive means the rest.
# Assay: NCI Yeast Anticancer Drug Screen. Data for the sgs1 mgt1 strain (AID 161);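 further: 0% = growth of cultures given vehicle only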
# Details: S. cerevisiae sgs1 mgt1 strain, at 5.0 µM (retest, dose inferred, filed as 0.5), hits give high values
# Summary of the method: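 Inhibition of yeast growth, normalised to vehicle-treated controls, is reported for a strain bearing genetic alterations in DNA damage repair.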
row,Compound,growth inhibition
1,CC(=O)Oc1ccccc1C(=O)/C=C/c1ccccc1,4%
2,CN(C)C(=S)/N=c1\ssc(=S)n1-c1ccccc1,50%
3,CCOC(=O)C(NS(=O)(=O)c1ccccc1)(C(F)(F)F)P(=O)(OCC(C)C)OCC(C)C (stereo not drawn),-7%
4,CC(C)Nc1nc(NC(C)C)c2cnn(-c3ccccc3)c2n1,2%
5,CCCCCCCCC1(OCCCS(=O)(=O)O)COc2ccccc2OCCOCCOc2ccccc2OC1,-6%
6,Oc1ccc2c(c1)Cc1ccccc1-2,1%
7,CCOC(=O)N1C2C=CC(=O)C(C=C2)N1C(=O)OCC (stereo not drawn),1%
8,CC(=O)OCc1ccc2c(c1)C(O)NC(=O)O2 (stereo not drawn),13%
9,CC(C)=CCc1ccc(O)cc1,-13%
10,CCCCCCCCC(=O)Cl,10%
11,O=S1(=O)C(C(O)(c2ccccc2)c2ccccc2)CCCN1c1ccccc1 (stereo not drawn),-1%
12,CCCCCCCCCCCCNCC(=O)O,3%
13,CC(C)=CCc1c2c(c(O)c3c(=O)c(-c4ccc(O)cc4O)coc13)C=CC(C)(C)O2,-11%
14,O=C(CCC(O)(c1ccccc1)c1ccccc1)c1ccccc1,-11%
15,CS(=O)(=O)OCCN(CCOS(C)(=O)=O)c1ccc(C=Nc2ccc(-c3csc(-c4ccc(Br)cc4)n3)cc2)cc1,18%
16,O=P(O)(CN1CCN(CP(=O)(O)c2ccccc2)CCN(CP(=O)(O)c2ccccc2)CC1)c1ccccc1,11%
17,CC(C)c1ccc2c(c1)CCC1C(C)(CN)CCCC21C (stereo not drawn),35%
18,Cc1ccc(S(=O)(=O)NNc2nc(N3CCOCC3)nc(N3CCOCC3)n2)cc1,10%
19,O=C1OC(CC(=O)c2ccc(Cl)cc2Cl)C(Cl)=C1Cl (stereo not drawn),4%
20,CCOC(=O)c1ccc(-n2c(C)nc3ccc(Br)cc3c2=O)cc1,-4%

row,Compound,growth inhibition
1,CCN(CC)CCOc1ccc(C=C2c3ccccc3-c3ccccc32)cc1,99% (active)
2,Cc1nn(C(=O)c2ccccc2O)c2c1C(c1ccc(O)cc1O)SC(N)=N2 (stereo not drawn),-3%
3,CN(NC(=O)/C(=C/c1cc(Cl)cc(Cl)c1O)NC(=O)c1ccccc1)c1cnn(-c2ccccc2)c(=O)c1Cl,-4%
4,Cn1c(=S)c2[nH]c(SCc3ccncc3)nc2n(C)c1=O,-2%
5,O=C1N=c2ccc(Br)cc2=C1c1sc(=O)n(Cc2nc3ccccc3[nH]2)c1O,-2%
6,N#C/C(=C\c1cccnc1)c1csc2ccccc12,2%
7,Cc1nn(CCO)c(=O)c(C#N)c1C,2%
8,CN(/N=C/c1ccc(C(=O)O)cc1)C1=NCCCCN1,-2%
9,C=CCCCN1C(=O)C2C3c4ccccc4C(C=O)(c4ccccc43)C2C1=O (stereo not drawn),0%
10,CC(Cc1ccccc1)N1C(=O)C=CC1=O (stereo not drawn),20%
11,O=C(Nc1c(Cl)cc([N+](=O)[O-])cc1Cl)/C(=N\Nc1cccc(Cl)c1)c1c(O)c2ccccc2oc1=O,14%
12,C/C(=N/O)c1ccc2c(c1)C(=NO)c1cc(/C(C)=N/O)ccc1-2,10%
13,CCCCCCCCCCCC(=O)NC(CCC(=O)O)C(=O)O (stereo not drawn),-3%
14,O=C1c2ccccc2C(=O)c2c1cccc2[N+](=O)[O-],80% (active)
15,C/C=C\C=N\NC(N)=S,3%
16,Oc1c(Cl)cc(C(c2cc(Cl)c(O)c(Cl)c2)C(c2cc(Cl)c(O)c(Cl)c2)c2cc(Cl)c(O)c(Cl)c2)cc1Cl,99% (active)
17,S=C1NC2=C(CSC/C2=C\c2ccccc2)C(c2ccccc2)N1 (stereo not drawn),8%
18,O=[N+]([O-])c1cccc2nc3ccccc3c(NCCNCCO)c12,90% (active)
19,COC12C=CC(CC1)c1c2c(O)c2ccncc2c1O (stereo not drawn),4%

# Same assay, conditions: S. cerevisiae sgs1 mgt1 strain, at 50.0 µM (retest, dose inferred, filed as 5.0), hits give high values
row,Compound,growth inhibition
1,CC(=O)Oc1ccccc1C(=O)/C=C/c1ccccc1,93% (active)
2,CN(C)C(=S)/N=c1\ssc(=S)n1-c1ccccc1,100% (active)
3,CCOC(=O)C(NS(=O)(=O)c1ccccc1)(C(F)(F)F)P(=O)(OCC(C)C)OCC(C)C (stereo not drawn),-3%
4,CC(C)Nc1nc(NC(C)C)c2cnn(-c3ccccc3)c2n1,95% (active)
5,CCCCCCCCC1(OCCCS(=O)(=O)O)COc2ccccc2OCCOCCOc2ccccc2OC1,73% (active)
6,Oc1ccc2c(c1)Cc1ccccc1-2,28%
7,CCOC(=O)N1C2C=CC(=O)C(C=C2)N1C(=O)OCC (stereo not drawn),73% (active)
8,CC(=O)OCc1ccc2c(c1)C(O)NC(=O)O2 (stereo not drawn),69%
9,CC(C)=CCc1ccc(O)cc1,98% (active)
10,CCCCCCCCC(=O)Cl,64%
11,O=S1(=O)C(C(O)(c2ccccc2)c2ccccc2)CCCN1c1ccccc1 (stereo not drawn),16%
12,CCCCCCCCCCCCNCC(=O)O,23%
13,CC(C)=CCc1c2c(c(O)c3c(=O)c(-c4ccc(O)cc4O)coc13)C=CC(C)(C)O2,95% (active)
14,O=C(CCC(O)(c1ccccc1)c1ccccc1)c1ccccc1,98% (active)
15,CS(=O)(=O)OCCN(CCOS(C)(=O)=O)c1ccc(C=Nc2ccc(-c3csc(-c4ccc(Br)cc4)n3)cc2)cc1,90% (active)
16,O=P(O)(CN1CCN(CP(=O)(O)c2ccccc2)CCN(CP(=O)(O)c2ccccc2)CC1)c1ccccc1,51%
17,CC(C)c1ccc2c(c1)CCC1C(C)(CN)CCCC21C (stereo not drawn),100% (active)
18,Cc1ccc(S(=O)(=O)NNc2nc(N3CCOCC3)nc(N3CCOCC3)n2)cc1,6%
19,O=C1OC(CC(=O)c2ccc(Cl)cc2Cl)C(Cl)=C1Cl (stereo not drawn),50%
20,CCOC(=O)c1ccc(-n2c(C)nc3ccc(Br)cc3c2=O)cc1,-7%

row,Compound,growth inhibition
1,CCN(CC)CCOc1ccc(C=C2c3ccccc3-c3ccccc32)cc1,99% (active)
2,Cc1nn(C(=O)c2ccccc2O)c2c1C(c1ccc(O)cc1O)SC(N)=N2 (stereo not drawn),24%
3,CN(NC(=O)/C(=C/c1cc(Cl)cc(Cl)c1O)NC(=O)c1ccccc1)c1cnn(-c2ccccc2)c(=O)c1Cl,45%
4,Cn1c(=S)c2[nH]c(SCc3ccncc3)nc2n(C)c1=O,53%
5,O=C1N=c2ccc(Br)cc2=C1c1sc(=O)n(Cc2nc3ccccc3[nH]2)c1O,4%
6,N#C/C(=C\c1cccnc1)c1csc2ccccc12,85% (active)
7,Cc1nn(CCO)c(=O)c(C#N)c1C,14%
8,CN(/N=C/c1ccc(C(=O)O)cc1)C1=NCCCCN1,45%
9,C=CCCCN1C(=O)C2C3c4ccccc4C(C=O)(c4ccccc43)C2C1=O (stereo not drawn),23%
10,CC(Cc1ccccc1)N1C(=O)C=CC1=O (stereo not drawn),50%
11,O=C(Nc1c(Cl)cc([N+](=O)[O-])cc1Cl)/C(=N\Nc1cccc(Cl)c1)c1c(O)c2ccccc2oc1=O,14%
12,C/C(=N/O)c1ccc2c(c1)C(=NO)c1cc(/C(C)=N/O)ccc1-2,99% (active)
13,CCCCCCCCCCCC(=O)NC(CCC(=O)O)C(=O)O (stereo not drawn),-1%
14,O=C1c2ccccc2C(=O)c2c1cccc2[N+](=O)[O-],88% (active)
15,C/C=C\C=N\NC(N)=S,6%
16,Oc1c(Cl)cc(C(c2cc(Cl)c(O)c(Cl)c2)C(c2cc(Cl)c(O)c(Cl)c2)c2cc(Cl)c(O)c(Cl)c2)cc1Cl,98% (active)
17,S=C1NC2=C(CSC/C2=C\c2ccccc2)C(c2ccccc2)N1 (stereo not drawn),97% (active)
18,O=[N+]([O-])c1cccc2nc3ccccc3c(NCCNCCO)c12,99% (active)
19,COC12C=CC(CC1)c1c2c(O)c2ccncc2c1O (stereo not drawn),87% (active)
